Results: PubChem BioAssay (NCATS)
Inconclusive results are not listed. Unmarked numbers belong to inactive results. Calls of active or inactive are those of the source. Calls follow the shape of the dose curve; as a rule, active = well fitted curve in the direction sought with a large enough effect; inconclusive = small, poorly fitted or top-dose-only effect, or another doubt; inactive = no such curve, though single readings can be large; an effect the other way counts as inactive or inconclusive.

Legend:
[1] = BET inhibitor-based combinations targeting novel dependencies in MECOM-rearranged (r) AML: SET-2 cell line (AID 2202231); conditions: SET-2 AML cells viability, CellTiter-Glo luminescence, 48 h; viability: stronger effect = lower value, concentration not given here; also: nearly all actives have a fitted effect of over 35% in size;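 as to viability: plate controls were DMSO treated cells for no effect and wells without cells for full effect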
Method in brief: (§1)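 500 cells/well; 11-pt dose curve; 48 h, standard incubator; CellTiter-Glo luminescence after 15 min RT; DMSO/empty-well normalization; AUC plus Z-AUC (mean-centered within each line).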

[2] = BET inhibitor-based combinations targeting novel dependencies in MECOM-rearranged (r) AML: OCI-AML3 cell line (AID 2202232); conditions: Potency: OCI-AML3 viability; also: nearly all actives have a fitted effect of over 35% in size
Method in brief: as §1

[3] = BET inhibitor-based combinations targeting novel dependencies in MECOM-rearranged (r) AML: MV-4-11 cell line (AID 2202233); also: nearly all actives have a fitted effect of over 45% in size
Method in brief: (§2)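 Cells were plated at 500 per well and exposed to each drug across an 11-point dose range for 48 hr at standard incubator conditions. Viability was read by CellTiter-Glo luminescence, and activity was expressed as AUC and per-cell-line Z-transformed AUC.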

[4] = BET inhibitor-based combinations targeting novel dependencies in MECOM-rearranged (r) AML: HNT-34 cell line (AID 2202234); also: nearly all actives have a fitted effect of over 35% in size
Method in brief: as §2

[5] = BET inhibitor-based combinations targeting novel dependencies in MECOM-rearranged (r) AML: UCSD-AML1 cell line (AID 2202235); also: nearly all actives have a fitted effect of over 40% in size
Method in brief: as §2

[6] = BET inhibitor-based combinations targeting novel dependencies in MECOM-rearranged (r) AML: AML-191 cell line (AID 2202236; also: nearly all actives have a fitted effect of over 35% in size)
Method in brief: as §1

[7] = BET inhibitor-based combinations targeting novel dependencies in MECOM-rearranged (r) AML: AML-194 cell line (AID 2202237; also: nearly all actives have a fitted effect of over 40% in size)
Method in brief: as §1
Potency is read from the fitted curve at half-maximal effect.

SMILES | Potency [1] | Potency [2] | Potency [3] | Potency [4] | Potency [5] | Potency [6] | Potency [7] | viability [1]
C=CC(=O)Nc1cccc(Oc2nc(Nc3ccc(N4CCN(C)CC4)c(F)c3)nc3[nH]ccc23)c1 | 14.8 µM (active) | 8.33 µM (active) | 0.742 µM (active) | 1.32 µM (active) | 4.68 µM (active) | 5.9 µM (active) | 6.61 µM (active) | –
C/C(=N\NC(=S)N1CCC1)c1ccccn1 | 0.059 µM (active) | 0.0372 µM (active) | 0.0372 µM (active) | 0.0372 µM (active) | 0.0417 µM (active) | 0.0372 µM (active) | 0.0417 µM (active) | –
COc1cc(Nc2cnc(C#N)c(O[C@H](C)CN(C)C)n2)ncc1-c1cnn(C)c1 | 3.72 µM (active) | 1.32 µM (active) | 0.742 µM (active) | 2.95 µM (active) | 1.86 µM (active) | 1.86 µM (active) | 1.48 µM (active) | –
C[C@H](NC(=O)CCC(F)(F)F)C(=O)N[C@@H]1C(=O)N(CCO)c2ncccc2-c2ccccc21 | – | inactive | inactive | inactive | inactive | inactive | inactive | 95.9%
CN(C)N=Nc1nc[nH]c1C(N)=O | 16.6 µM (active) | inactive | 9.34 µM (active) | inactive | inactive | 14.8 µM (active) | inactive | –
CC1(C)O[C@@H]2C[C@H]3[C@@H]4C[C@H](F)C5=CC(=O)C=C[C@]5(C)[C@@]4(F)[C@@H](O)C[C@]3(C)[C@]2(C(=O)CO)O1 | – | inactive | inactive | inactive | inactive | inactive | inactive | 113%
Cc1cnc(NC(=O)c2cc(Oc3cnc(C(=O)N(C)C)nc3)c3cc(C)oc3c2)cn1 | – | inactive | inactive | inactive | inactive | inactive | inactive | 126%
CN(C)C/C=C/C(=O)Nc1ccc(C(=O)N2CCC[C@@H](Nc3ncc(Cl)c(-c4c[nH]c5ccccc45)n3)C2)cc1 | 5.9 µM (active) | 0.372 µM (active) | 0.235 µM (active) | 0.235 µM (active) | 0.468 µM (active) | 2.35 µM (active) | 1.66 µM (active) | –
CC(C)c1ccc(Cn2ccc3c4c(N)nc(NC5CC5)nc4ccc32)cc1 | 0.468 µM (active) | 1.48 µM (active) | 2.09 µM (active) | 1.32 µM (active) | 1.32 µM (active) | 1.32 µM (active) | 1.48 µM (active) | –
Cc1c(F)cccc1NC(=O)Nc1ccc(Cl)c(S(=O)(=O)[C@H]2CCCNC2)c1O | – | inactive | inactive | inactive | inactive | inactive | inactive | 112%
C[C@@H](Oc1cc(C(=O)Nc2ccc(C(=O)N3CCN(C)CC3)cc2)nnc1N)c1c(Cl)ccc(F)c1Cl | 18.6 µM (active) | 5.9 µM (active) | 1.66 µM (active) | 1.18 µM (active) | 1.18 µM (active) | 0.934 µM (active) | 0.934 µM (active) | –
CN(C)c1ccc(C(=O)NCCCCCCC(=O)NO)cc1 | 0.934 µM (active) | 0.833 µM (active) | 0.59 µM (active) | 1.18 µM (active) | 1.05 µM (active) | 1.18 µM (active) | 1.32 µM (active) | –
COc1cc([C@@H]2c3cc4c(cc3[C@@H](O[C@@H]3O[C@@H]5CO[C@@H](C)O[C@@H]5[C@H](O)[C@@H]3O)[C@H]3COC(=O)[C@H]23)OCO4)cc(OC)c1O | 5.25 µM (active) | 0.934 µM (active) | 0.166 µM (active) | 1.48 µM (active) | 0.833 µM (active) | 1.32 µM (active) | 2.09 µM (active) | –
C=CC(=O)N1CCc2ccc(-n3c(=O)ccc4cnc5ccc(-c6cnn(C)c6)cc5c43)cc21 | 0.456 µM (active) | 0.363 µM (active) | 0.288 µM (active) | 0.407 µM (active) | 0.229 µM (active) | 0.812 µM (active) | 0.574 µM (active) | –
CCCc1cc(C(=O)N[C@H](Cc2ccc(-c3cccc(OC(F)(F)F)c3)nc2)C(=O)N[C@@H]2CCNC2)sc1C | 20.9 µM (active) | 20.9 µM (active) | 9.34 µM (active) | 11.8 µM (active) | 10.5 µM (active) | 16.6 µM (active) | 14.8 µM (active) | –
CCC(=O)NCC[C@@H]1CCc2ccc3c(c21)CCO3 | – | inactive | inactive | inactive | inactive | inactive | inactive | 114%
CN1N=C(N)c2cn([C@@H]3O[C@H](COP(=O)(O)O)[C@@H](O)[C@@H]3O)c3ncnc1c23 | 2.63 µM (active) | 1.32 µM (active) | 0.525 µM (active) | 0.468 µM (active) | 1.18 µM (active) | 2.35 µM (active) | 1.66 µM (active) | –
